Compound activity deposited in PubChem by The Scripps Research Institute Molecular Screening Center.
Compounds with a hit are over-represented: about 4.6% of the library has one in this group of screens.
hgDAF12 agonist – H. glycines DAF-12 receptor agonists, primary screen, cell-based, luminescence, HEK293, GAL4 fusion, UAS-luciferase; Nuclear hormone receptor DAF-12 (Heterodera glycines), GAL4 fusion; HEK293 GAL4-hgDAF12 UAS-luciferase reporter, agonist luminescence; normalized to butyrate control; activation, % at 6.8 µM; 1.8% of 370,000 active; AID 687014, 2013;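 active = activation above a cutoff set at the mean of all screened compounds plus 3 SD, cut at about 10% in these data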;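 note: 0% = DMSO wells and 100% = sodium butyrate wells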
hcDAF12 agonist – H. contortus DAF-12 nuclear receptor activators, primary screen, cell-based, luminescence, HEK293, lit1-tk-luc reporter; HEK293 hcDAF-12 lit1-tk-luc reporter; 0% DMSO, 100% Δ7-dafachronic acid; activation, % at 6.8 µM; 1.4% of 370,000 active;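 active = activation above the mean of all tested compounds plus 3 SD, cut at about 5.5% in these data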;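 note: 100% = response to 3 µM Δ7-dafachronic acid high control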
ssDAF-12 act – S. stercoralis DAF-12 nuclear receptor activators, primary screen, cell-based, luminescence, HEK293, GRIP1 co-expression, lit1-tk-luc | HEK293 ssDAF-12/GRIP1 lit1-tk-luc reporter; % of 3 µM dafachronic acid response | activation, % at 6.8 µM | Nuclear hormone receptor DAF-12 (Strongyloides stercoralis) | 1% of 370,000 active;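 active = activation above the mean over all tested compounds plus 3 SD, cut at about 0.9% in these data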;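 note: 0% = DMSO-only wells and 100% = 3 µM delta7-dafachronic acid wells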
DAX1 inh-1 – DAX1 (NR0B1) inhibitors on StAR promoter, primary screen, cell-based, luminescence, SF-1 (NR5A1), full-length DAX-1 | AID 652010, 2013 | 1.1% of 370,000 active | inhibition, % at 6.8 µM | HEK293T StAR-luciferase reporter, SF-1/DAX-1 repression relief;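 active = inhibition above the mean over all tested compounds plus 3 SD, cut at about 3.6% in these data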;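 note: 0% = DAX-1 cells with DMSO and 100% = cells lacking DAX-1 with DMSO; higher inhibition means more luminescence from relief of DAX-1 repression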
DAX1 inh-2 – DAX1 (NR0B1) inhibitors, primary screen, cell-based, HEK293, Gal4-DAX1, luciferase luminescence; HEK293 Gal4-DAX1 luciferase reporter; AID 504766, 2011; inhibition, % at 6.75 µM; 0.99% of 340,000 active; Nuclear receptor subfamily 0 group B member 1 (Homo sapiens), P51843;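 active = inhibition above the mean over all tested compounds plus 3 SD, cut at about 4.2% in these data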;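 note: 0% = DAX1-transfected cells with DMSO and 100% = empty-vector control cells with DMSO; inhibition shows as a rise in luminescence from relieved DAX1 repression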
Wee1 stabilizer – Wee1 degradation inhibitors, primary screen, cell-based, HeLa, Wee1K328M-luciferase, luminescence. 1.2% of 220,000 active. HeLa Luc-Wee1K328M stability; 100% = proteasome inhibitor MG132 effect. Wee1-like protein kinase (Homo sapiens), P30291. reporter increase, % at 5 µM. AID 1321, 2008;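 active = activation above the mean of all tested compounds plus 3 SD, set per screening run, cut at about 8.8% in these data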;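 note: cells exposed to compound for 20 h before luminescence read; 0% = DMSO alone and 100% = MG132 at 30 µM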
Target sequence (P30291 whole entry K328M): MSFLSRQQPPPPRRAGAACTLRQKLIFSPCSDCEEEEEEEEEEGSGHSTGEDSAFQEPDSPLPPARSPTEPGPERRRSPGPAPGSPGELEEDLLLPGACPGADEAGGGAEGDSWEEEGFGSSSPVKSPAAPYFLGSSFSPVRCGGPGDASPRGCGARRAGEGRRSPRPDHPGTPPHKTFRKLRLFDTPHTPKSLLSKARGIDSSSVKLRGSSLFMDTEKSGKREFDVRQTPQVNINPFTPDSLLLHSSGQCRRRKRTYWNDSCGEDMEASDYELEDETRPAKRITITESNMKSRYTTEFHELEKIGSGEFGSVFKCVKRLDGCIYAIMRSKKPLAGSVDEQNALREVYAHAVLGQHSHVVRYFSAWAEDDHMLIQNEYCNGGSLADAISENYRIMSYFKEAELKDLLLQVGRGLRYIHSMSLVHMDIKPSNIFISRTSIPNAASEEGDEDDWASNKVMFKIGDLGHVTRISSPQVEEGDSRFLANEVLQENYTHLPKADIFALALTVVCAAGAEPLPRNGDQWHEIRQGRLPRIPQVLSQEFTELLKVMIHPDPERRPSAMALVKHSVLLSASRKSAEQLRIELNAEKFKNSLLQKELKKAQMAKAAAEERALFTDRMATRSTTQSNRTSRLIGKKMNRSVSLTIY
LXRb hcDAF ctr – LXR agonists, Gal4 luciferase reporter, confirmation, counter-screen for hcDAF-12 agonist project, cell-based, luminescence, HEK293, H. contortus campaign; shares compounds with hcDAF12 agonist; HEK293 Gal4-LXR tk-luc reporter, 24 h; normalized: DMSO 0%, positive control 100%; activation, % at 6.8 µM; 3,400 tested, under 10 active; AID 743027, 2013;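 active = mean percent activation of the reporter above a cutoff set as the average over tested compounds plus their standard deviation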
hcDAF12 conf – H. contortus DAF-12 receptor agonists, confirmation, cell-based, luminescence, HEK293, lit1-tk-luc, triplicate. 61% of 3,400 active. HEK293 hcDAF-12 lit1-tk-luc reporter; % of Δ7-dafachronic acid response. activation, % at 6.8 µM. shares compounds with hcDAF12 agonist. AID 743032, 2013;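 active = mean activation across triplicate tests above the threshold derived from the earlier primary screen, cut at about 5.5% in these data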;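 note: 0% = DMSO only wells and 100% = 3 µM Δ7-dafachronic acid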
* = called active by the depositor; nt = no result given.

SMILES | hgDAF12 agonist | hcDAF12 agonist | ssDAF-12 act | DAX1 inh-1 | DAX1 inh-2 | Wee1 stabilizer | LXRb hcDAF ctr | hcDAF12 conf
CC(=O)Nc1sc2c(c1-c1nc3ccccc3s1)CCN(C)C2 | 5 | 14* | 0 | nt | nt | nt | 1 | 9.4*
CCCC(=O)N1CCN(c2ccc(NC(=O)C(C)(C)C)cc2Cl)CC1 | 2 | -1 | -2 | 0 | 0 | -1 | nt | nt
Cc1cc2ccccc2n1CCNC(=O)c1ccc(S(=O)(=O)N2CCCCC2)cc1 | 0 | 7.5* | -1 | 1 | -1 | 1 | 0 | 0
Cc1nc(-c2ccc(NC(=O)c3ccccc3)cc2)cs1 | 12* | 6.7* | 1.2* | 4.5* | -2 | 1 | 2 | 8.0*
Cc1cccc(NC(=O)CN(CC2CCCO2)C(=O)c2ccc(S(C)(=O)=O)cc2)c1C (centres undefined) | 0 | 0 | -1 | 0 | -1 | nt | nt | nt
OCCCNc1nc(-c2ccc(Cl)cc2)nc2ccccc12 | 1 | -1 | -1 | 0 | -1 | nt | nt | nt
CCCNC(=O)C1(C)CCCN(Cc2ccc3ccccc3c2)C1 (centres undefined) | -4 | -3 | -1 | 0 | nt | nt | nt | nt
O=C1NC[C@H](CCCCN2C[C@@H](Cc3ccccc3)N(CC3CCCCC3)C(=O)C2=O)N(CCC2CCCCC2)C1=O | -4 | 1 | -1 | 1 | nt | nt | nt | nt
O=C(NCCCN1CCCC1)C1CCN(C(=O)c2cc3sccc3n2Cc2ccc(F)cc2)CC1 | -2 | 1 | -1 | 1 | -1 | 1 | nt | nt
Cc1cnc(NC(=O)CCCc2nc3ccccc3s2)s1 | 12* | 10* | 5.3* | -1 | 3 | 7 | 1 | 6.9*
CCOc1ccccc1C(=O)NCCNC(=O)c1ccccc1OCC | -1 | -1 | -2 | 0 | 2 | nt | nt | nt
CCOc1ccc(-n2nc3cc(C)c(N)cc3n2)cc1 | 12* | 7.5* | 1.8* | 2 | 4 | nt | 2 | 8.8*
O=C1NC[C@@H](CCCCN2C[C@H](Cc3ccc(O)cc3)N(CC3CCCCC3)C(=O)C2=O)N(CCc2ccccc2)C1=O | 1 | 0 | -1 | 0 | nt | nt | nt | nt
S=c1nc(-c2ccc(Cl)cc2)[nH][nH]1 | 1 | 2 | -1 | 0 | 2 | -3 | nt | nt
NS(=O)(=O)c1ccc(CCNc2nc3c(-c4cccc(F)c4)nnn3c3ccccc23)cc1 | 0 | 7.1* | 1.3* | 0 | 2 | 0 | -1 | 1
COc1ccc(O)c(C(=O)c2cnn(-c3ccccn3)c2)c1 | 2 | 1 | -1 | 1 | 0 | 2 | nt | nt
Cc1ccc(-n2ncc(Cl)c2C(=O)NC2CC2)cc1 | 11* | 8.8* | 0 | 2 | 2 | 2 | 0 | 5.6*
Cc1nnc(SCCn2c(N3CCC(Cc4ccccc4)CC3)nc3c2c(=O)[nH]c(=O)n3C)s1 | nt | nt | nt | nt | nt | -2 | nt | nt
O=C(Nc1ccccn1)c1onc2c1CCCC2 | 6 | 8.0* | 0 | 2 | -3 | -2 | 1 | 5.8*
Cc1ccc(Oc2nc3ccccn3c(=O)c2/C=C(\C#N)C(=O)Nc2c(C)n(C)n(-c3ccccc3)c2=O)c(C)c1 | -1 | 0 | -1 | 0 | 0 | -1 | nt | nt
